Inhibition data for 90 compounds are collected here from PubChem BioAssay AID588405 (Sanford-Burnham Center for Chemical Genomics, 2011).

Screen size: about 360,000 compounds; about 6,200 (1.7%) were called active.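 The calls were made as follows: active = inhibition of at least 50% at 20 µM; inactive = the rest.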 The sample as a whole holds a higher share of actives than the screen did.

The test is described as follows: Peg3 promoter-driven luciferase inhibitors, primary screen, cell-based, HeLa, luciferase luminescence (AID 588405). Particulars: HeLa PEG-Prom luciferase reporter, overnight, at 20 µM, active compounds read high.
By inhibition is commonly meant the relative decrease from the control value, in per cent. In the case of `CCc1cccc(C)c1NC(=S)N(CCCN1CCN(C)CC1)Cc1cccs1`, the inhibition is 12% (inactive). In the case of `Cc1c(NS(=O)(=O)c2cccc(C(=O)Nc3ccc(SC(F)F)cc3)c2)c(=O)n(-c2ccccc2)n1C`, the inhibition is 34.6% (inactive). With `CCOC(=O)c1ccc(NC(=O)Cc2cccs2)cc1`, the inhibition is -222% (inactive). Turning to `O=C(O)CSc1c2c(nc3cc(C(=O)Nc4cccc(C(F)(F)F)c4)ccc13)CCCC2`, the inhibition was 13.5% (inactive). With `CC(=O)Nc1ccc(Nc2c([N+](=O)[O-])cc(S(C)(=O)=O)cc2[N+](=O)[O-])cc1` the figure was 3.04% (inactive). Next, `COc1ccc(CNC(=O)C(c2ccc(O)cc2)N(Cc2ccco2)C(=O)c2snc(C(N)=O)c2N)cc1` (stereo not given): 56.7% (active). With `COc1ccccc1-n1c(SCC(=O)Nc2cccc(C(=O)O)c2)nnc1-c1ccccc1O` the figure was -4.09% (inactive); with `COc1cc(NC(=O)c2[nH]cnc2C(N)=O)cc(C(=O)Nc2cccc(C(F)(F)F)c2)c1`, 101% (active).

On to `O=C(O)CCN1C(=O)CC2(CCCCC2)C1=O`, for which the inhibition was -1.96% (inactive).

Regarding `Cc1ccc(C)c(S(=O)(=O)N2CCN(C(=O)Nc3ccccc3)CC2)c1`, the inhibition is 5.32% (inactive).

As to `OC[C@@H]1CN(Cc2ccc(Cl)cc2)C[C@H](n2cnc3c(NCc4ccncc4)ncnc32)O1`, the inhibition is 8.27% (inactive). With `COc1cccc(NC(=O)C2(C)CCN2C(=O)CCC2CCCC2)c1` (stereo not given) the figure was 9.97% (inactive). Turning to `Cc1ccc(N(Cc2cc(=O)[nH]c3ccccc23)C(=O)CCl)cc1`, the inhibition is 106% (active). Next, `COc1cc(CCN=Cc2ccccc2O)c([N+](=O)[O-])cc1OC`: -5.6% (inactive). In the case of `CCS(=O)(=O)N1CCC(C(=O)N2CCN(c3ccccc3)CC2)CC1`, the inhibition is -2.59% (inactive). With `CCOC(=O)Cc1csc(NC(=O)COc2ccc3c(C)cc(=O)oc3c2)n1` the figure was -3.01% (inactive); with `COCC(C)n1c(C)cc(C(=O)COc2ccc(C)nc2[N+](=O)[O-])c1C` (stereo not given), 43.5% (inactive); with `COc1cccc2sc3cc(NCC[C@@H]4CCCN4C)ccc3c(=O)c12`, -254% (inactive). Next, `COc1cc(/C=C2/C(=O)ON=C2C)ccc1OCc1cccc(F)c1`: 45.1% (inactive). With `COc1ccc(/C(C)=N/N2CCOCC2)c(O)c1` the figure was -9.18% (inactive); with `Cc1ccc(C(=O)N/C(=C\c2ccc(F)cc2)C(=O)NCCN2CCOCC2)cc1`, -0.33% (inactive); with `Cc1nc2c(OCc3ccc(Cl)cc3Cl)cccn2c1N(C)CC1CC1`, 27.9% (inactive).

Turning to `CCC(=O)c1ccc(OC(=O)/C=C/c2cc(OC)c(OC)c(OC)c2)cc1`, the inhibition is 3.36% (inactive). With `C[N+]1(CCNC(=O)/C=N/O)CCCCC1` the figure was 17% (inactive). With `C[C@H](NC(=O)CC[C@H]1O[C@@H](n2ccc(=O)[nH]c2=O)[C@H](O)[C@@H]1O)c1cccc2ccccc12` the figure was 6.63% (inactive); with `COc1ccc(C(N)c2csc(NC(=O)Nc3cccc(C(F)(F)F)c3)n2)cc1` (stereo not given), 96.6% (active); with `CC1(C(=O)NCC2CCOCC2)Cc2c(-c3cccc(C(N)=O)c3)ccnc2O1` (stereo not given), 8.22% (inactive). With `COC(=O)C1=C(C)N(C(C)c2ccccc2)C(=O)/C1=C\c1ccco1` (stereo not given) the figure was 12.2% (inactive). Turning to `CC(C)C[C@H]1CN([C@@H](Cc2ccccc2)CN2CCC[C@@H]2CN2C(=O)C(=O)NC[C@@H]2Cc2ccc(O)cc2)C(=O)C(=O)N1CCc1ccccc1`, the inhibition was -8.17% (inactive). Next, `CN(C)CC(O)COc1ccc(C(C)(C)c2ccc(OCC(O)CN(C)C)cc2)cc1` (stereo not given): 77.5% (active). On to `CC1(c2cccc([N+](=O)[O-])c2)CC(C)(C)N(C(=O)c2ccccc2)c2ccccc21` (stereo not given), for which the inhibition was 34.9% (inactive). Next, `Cc1nc2c(OCC(=O)C(C)(C)C)cccn2c1N(C)Cc1cccs1`: -4.66% (inactive); `CC1CN(C(=O)CCC(=O)NCCCN2CCC(Cc3ccccc3)CC2)c2cc(Cl)ccc2O1` (stereo not given): 102% (active).

Turning to `COc1ccccc1CNC(=O)c1cc(-c2cc(F)ccc2OC)n[nH]1`, the inhibition was 0.22% (inactive). With `OC(CNCC1CCCO1)Cn1c2ccc(Br)cc2c2cc(Br)ccc21` (stereo not given) the figure was 104% (active); with `CCOC(=O)/C(=N\Nc1ccccc1[N+](=O)[O-])c1csc(Nc2ccccc2)n1`, 20.3% (inactive). Next, `O=C(CNC(=O)Cc1ccccc1)N=Nc1c(O)[nH]c2ccc(Br)cc12`: -7.31% (inactive); `COc1ccc(C2=NN(C(=O)c3ccccc3C(=O)O)C(c3ccccc3O)C2)cc1` (stereo not given): -268% (inactive). With `CC(Oc1ccc(Br)cc1)C(=O)NC1CCCCCC1` (stereo not given) the figure was -67% (inactive).

As for `O=C(CC[C@H]1O[C@@H](n2ccc(=O)[nH]c2=O)[C@H](O)[C@@H]1O)N[C@H](Cc1ccccc1)C(=O)NCc1ccco1`, the inhibition was 8.94% (inactive). Next, `O=C(NCc1cccnc1)c1cc(C2CCCN(C(=O)C3CCCCC3)C2)on1` (stereo not given): 3.87% (inactive); `CC(Oc1cc2oc(=O)c3c(c2cc1Cl)CCCC3)C(=O)NCc1ccncc1` (stereo not given): 3.42% (inactive). As for `CC[C@H]1CN2CCc3cc(OC)c(OC)cc3[C@@H]2C[C@@H]1C[C@H]1NCCc2cc(OC)c(OC)cc21`, the inhibition is 95% (active).

As for `CN(CCO)Cc1csc2ccc(Br)cc12`, the inhibition was 13.7% (inactive). For `Cc1ccc(C)c(S(=O)(=O)N2CCN(c3ncnc4sccc34)CC2)c1`, the inhibition was 58.5% (active).

Take `COC(=O)Cc1[nH]n(-c2nc3ccccc3s2)c(=O)c1C(C)=Nc1ccc(OC)cc1`: the inhibition was 89.1% (active). Next, `CCN(CCN(C)C)C(=O)c1ccc2nc(C)c(N(C)C(=O)CCc3ccccc3)n2c1`: -8.8% (inactive); `COc1ccc(NC(=O)/C(N=Nc2cccc(S(=O)(=O)Nc3ccc(SC(F)F)cc3)c2)=C(\C)O)cc1`: 50.3% (active). As to `O=C(/C(=C/c1cccc(Cl)c1)c1nc2ccccc2[nH]1)c1ccccc1`, the inhibition is 109% (active).

For `Nc1nc2cc(Cl)ccc2n1N`, the inhibition was -1.93% (inactive). With `COc1ccc(C(C)C)cc1-c1ccc2nncn2c1` the figure was -16.5% (inactive). With `Cc1ccc(C(=O)O/N=C(\N)c2ccccn2)cc1Cl` the figure was 62.4% (active); with `Cc1noc(C)c1COc1ccc(C(=O)NCCOc2ccccc2)cc1`, -115% (inactive); with `O=C(Nc1nnc([C@H]2C[C@H](O)[C@@H](CO)O2)s1)c1cccc(Cl)c1`, -8.3% (inactive).

In the case of `Cc1ccc(NC(=O)O/N=C/c2cccc([N+](=O)[O-])c2)cc1`, the inhibition was -85.8% (inactive). Take `CC(=O)Nc1c2c(nn1-c1cccc(C)c1)CSC2`: the inhibition was 1.92% (inactive).

`CCOC(=O)C1=C(CC)OC(N)=C(C#N)C1c1ccc(F)cc1F` (stereo not given): the inhibition is 8.52% (inactive).

Regarding `CC(C)NC(=O)Nc1ccc2c(c1)C(=O)N([C@H](C)CO)C[C@H](C)[C@@H](CN(C)Cc1ccc(C(F)(F)F)cc1)OCCCC[C@@H](C)O2`, the inhibition was 12.5% (inactive). Next, `C#Cc1cc(N2CCN(C(=O)c3ccoc3)CC2)n2nc(-c3cccc(Cl)c3)cc2n1`: 79.3% (active). `Cc1ccc(NN=C2C(=O)OC(C)(C)OC2=O)c(C)c1`: the inhibition was -290% (inactive). With `CCN(CC(=O)Nc1c(F)cccc1F)C(=O)c1ccc(S(=O)(=O)N2CCCCC2)cc1` the figure was 3.57% (inactive). With `Cc1ccc(C(=O)N/C(=C/c2ccc(-c3cccc([N+](=O)[O-])c3)o2)C(=O)NCCCN(C)C)cc1` the figure was 103% (active); with `CCOc1ccc(N2CC(C(=O)N/N=C/c3sccc3C)CC2=O)cc1` (stereo not given), 13.4% (inactive). In the case of `Cc1ccc(C(=O)N/C(=C\c2ccco2)C(=O)NC2CCS(=O)(=O)C2)cc1` (stereo not given), the inhibition was 16.9% (inactive). With `O=C(NC1CC1)C1=C[C@H](c2c[nH]c3ccccc23)C[C@H](OCc2ccc(CO)cc2)O1`, the inhibition was -8.53% (inactive). With `Cc1ccc(S(=O)(=O)NCC(=O)NNC(=O)c2ccc(Br)cc2)cc1C` the figure was 4.68% (inactive); with `CC(=O)C12CC(C)=C(C)CC1CC1C3CCC4=CC(=O)CCC4(C)C3CCC12C` (stereo not given), 14% (inactive); with `COc1ccc(CCNC(=O)CN(c2ccccc2)S(C)(=O)=O)cc1OC`, 18.5% (inactive). Next, `O=C(Nc1ccc(OCCO)cc1)c1csc([C@H]2C[C@H](O)[C@@H](CO)O2)n1`: 14.9% (inactive). Next, `CCc1ccc(OC2(C)CCN(CCOc3ccc(C)cc3)C2)cc1` (stereo not given): 15.4% (inactive).

Take `Cc1nc(C(F)(F)F)ccc1C(=O)N1CCC1(C)C(=O)NS(=O)(=O)c1ccc(F)cc1F` (stereo not given): the inhibition is -1.89% (inactive). As for `COc1cccc(CNc2nc3cc(-c4csc5ccccc45)sc3c(=O)n2C)c1`, the inhibition is -0.35% (inactive).

For `CC(=O)N1CC(C)c2scc(C)[n+]2-c2ccccc21` (stereo not given), the inhibition was 5.89% (inactive). With `COc1cc(OC)cc(-c2sc3ccc(OC)cc3c2-c2ccc3cc[nH]c3c2)c1` the figure was 2.15% (inactive). Next, `COCCCN(C(=O)CSCc1ccc(C)cc1)c1c(N)n(Cc2ccccc2)c(=O)[nH]c1=O`: -0.45% (inactive); `COc1ccc(NC(=O)C2Cc3c(-c4cccc(NC(C)=O)c4)ccnc3O2)cc1OC` (stereo not given): 24% (inactive).

On to `Cc1ccc(-c2nnc(-n3nnc4ccccc43)c3ccccc23)cc1`, for which the inhibition is 6.18% (inactive). Next, `CC1(C(=O)NCc2ccco2)Cc2c(-c3ccc4c(c3)OCO4)ccnc2O1` (stereo not given): 7.44% (inactive); `CC1CCCCC1NC(=O)/C(C#N)=C/C=C/c1ccccc1[N+](=O)[O-]` (stereo not given): 111% (active); `CC1(C(=O)NS(=O)(=O)Cc2cccc(Cl)c2)CCN1C(=O)Cc1ccc(Cl)cc1Cl` (stereo not given): -1.37% (inactive).

`COc1ccc(OC)c(Cc2nnc(CCC(=O)NC3CCCC3)o2)c1`: the inhibition is -30.2% (inactive). With `CCOC(=O)C1=CCC2C(=O)N(Cc3ccccc3)C(=O)C12` (stereo not given) the figure was -14.8% (inactive). Next, `O=C(NC(Nc1nc2ccc([N+](=O)[O-])cc2s1)(C(F)(F)F)C(F)(F)F)c1ccccc1`: 68.7% (active). Next, `O=C(NCCN1CCOCC1)/C(=C/c1ccc(F)cc1)NC(=O)c1ccccc1`: -17.8% (inactive); `O=C(CN1CCCCCC1)NCCN1C(=O)S/C(=C\c2ccccc2Cl)C1=O`: 3.28% (inactive). Regarding `CSc1ncnc2c1ncn2CC(=O)C1CCC2C3CCC4=CC(=O)CCC4(C)C3CCC12C` (stereo not given), the inhibition was 105% (active). Next, `COc1ccc2cc(C(=O)NCC3CCCO3)[nH]c2c1` (stereo not given): -95.8% (inactive); `OCCC1CN(Cc2cccc(OC3CCCC3)c2)CCN1Cc1ccsc1` (stereo not given): 18.8% (inactive); `CCCNC(=O)C1(C)CCN(C(=O)c2cc(F)ccc2C)C1` (stereo not given): -1.83% (inactive).

On to `CC(C)(C)C(=O)NC(NC(=S)Nc1ccc(S(N)(=O)=O)cc1)C(Cl)(Cl)Cl` (stereo not given), for which the inhibition is 17% (inactive).
